SNCA viab count = reduces viability of HEK-293 SNCA reporter cells; HEK-293-SNCA-luc viability, GF-AFC fluorescence, 24 h; Potency, µM (series often up to 57.1 µM), for inactives: at the top dose activity change, negative = cytotoxicity, hits mostly cytotoxic; actives 0.12% (n = 150,000);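 also: 0% = DMSO-treated cells and -100% = medium-only wells without cells; nearly all actives have a fitted effect of over 30% in size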
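Cytotoxicity counterscreen: after 24 h compound treatment of genome-edited SNCA-luciferase HEK-293 cells, live-cell protease substrate GF-AFC read by fluorescence after 30 min; activity scaled between DMSO (0%) and medium-only (-100%), curves Hill-fitted.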
HEK293 tox = HEK 293 cell cytotoxicity; HEK 293 viability, ATP luminescence (CellTiter-Glo), 48-72 h; Potency, µM (titrated, usually from 115 µM), without a hit: top-dose activity change, negative = cytotoxicity, actives largely listed as inhibitors; actives 6.6% (n = 94,000); AID 1345083; also: nearly all actives have a fitted effect of over 60% in size
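CellTiter-Glo luminescence (cellular ATP) was read after 48 or 72 hr of compound exposure at 37 degree Celsius. Cells were HEK 293 plated at 250 cells/well.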
FLuc inh = inhibitors of firefly (Photinus pyralis) luciferase | actives 2.5% (n = 76,000) | P08659 | Potency, µM (doses to about 115 µM), most hits filed as inhibitors | purified P. pyralis luciferase, luminescence, biochemical; also: nearly all actives have a fitted effect of over 65% in size
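Biochemical qHTS: compound (6-point titration) added to 10uM D-luciferin plus 10uM ATP in Tris acetate pH 7.5 buffer with Mg, Tween-20 and BSA, then purified enzyme at 10nM; light output imaged.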
NIH3T3 tox = cytotoxic compounds in NIH 3T3 cells; NIH 3T3 viability, CellTiter-Glo ATP luminescence, 48-72 h; Potency, µM (series often up to 96.7 µM), for the others: at the highest dose activity change, negative = cytotoxicity, usual class: inhibitors; actives 4.3% (n = 94,000); AID 1345082; also: nearly all actives have a fitted effect of over 55% in size
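Luminescent ATP readout (CellTiter-Glo, 10 min RT) after 48 or 72 hr compound exposure of NIH 3T3 cells seeded at 400 cells/well in 1536-well format; quantitative HTS.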
hNpr1 antagonist = antagonists of human natriuretic peptide receptor Npr1 | P16066 | HEK293 hNpr1 GloSensor cGMP, ANP-stimulated luminescence | Potency, µM (series often up to 46.3 µM), without a hit: at the highest dose activity change, negative = inhibition, hits mostly inhibitors | actives 1.6% (n = 76,000); calls by dose curve; also: nearly all actives have a fitted effect of over 60% in size
Target sequence (P16066 whole entry, looked up): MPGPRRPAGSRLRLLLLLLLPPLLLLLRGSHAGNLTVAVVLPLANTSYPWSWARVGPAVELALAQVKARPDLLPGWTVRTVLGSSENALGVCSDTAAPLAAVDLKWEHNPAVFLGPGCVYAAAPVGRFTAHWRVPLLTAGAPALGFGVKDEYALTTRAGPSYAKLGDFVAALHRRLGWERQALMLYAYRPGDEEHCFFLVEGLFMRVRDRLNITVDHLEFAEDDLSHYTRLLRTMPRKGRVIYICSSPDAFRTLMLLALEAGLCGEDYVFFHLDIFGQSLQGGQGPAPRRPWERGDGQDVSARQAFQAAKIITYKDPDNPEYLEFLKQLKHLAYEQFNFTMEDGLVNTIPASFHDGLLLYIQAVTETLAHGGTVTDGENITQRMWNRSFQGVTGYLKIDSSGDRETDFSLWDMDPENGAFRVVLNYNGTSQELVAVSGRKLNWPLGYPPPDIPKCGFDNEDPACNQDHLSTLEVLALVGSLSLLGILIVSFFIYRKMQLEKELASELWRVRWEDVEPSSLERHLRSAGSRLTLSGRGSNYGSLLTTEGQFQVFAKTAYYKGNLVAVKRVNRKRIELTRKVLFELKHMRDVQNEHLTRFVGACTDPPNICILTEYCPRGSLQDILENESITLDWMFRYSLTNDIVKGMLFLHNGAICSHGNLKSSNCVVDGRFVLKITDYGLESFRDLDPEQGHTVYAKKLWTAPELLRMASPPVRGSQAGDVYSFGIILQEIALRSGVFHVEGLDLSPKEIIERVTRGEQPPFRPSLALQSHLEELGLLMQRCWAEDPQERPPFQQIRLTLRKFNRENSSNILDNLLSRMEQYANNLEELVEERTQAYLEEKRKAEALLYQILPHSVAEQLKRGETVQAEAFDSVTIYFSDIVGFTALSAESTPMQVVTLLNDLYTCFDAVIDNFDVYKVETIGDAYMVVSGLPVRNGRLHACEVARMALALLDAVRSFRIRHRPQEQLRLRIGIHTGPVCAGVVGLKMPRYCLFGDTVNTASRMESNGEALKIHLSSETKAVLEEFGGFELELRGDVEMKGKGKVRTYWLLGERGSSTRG
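Compound pre-incubated 30 min at room temperature on GloSensor-loaded HEK293 cells stably carrying hNpr1 and the pGS-40F cGMP biosensor. Stimulation uses hNppA at 0.1 nM final; luminescence is taken at baseline and 20 min post-agonist.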
SNCA expr inhib = reduces expression of the alpha-synuclein gene | Potency, µM (top dose mostly 57.2 µM), for the others: at the highest dose activity change, negative = inhibition, hits mostly inhibitors | HEK-293 SNCA-luciferase knock-in, luminescence, 24 h | actives 0.17% (n = 140,000);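 also: plate controls were DMSO cells for no effect and cell-free wells for full effect; nearly all actives have a fitted effect of over 45% in size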
An asterisk follows results filed as active; ! = repeats disagree; [ ] = dose if it differs, or a comment. Rows were chosen to be rich in hits. Some 7.4% of all compounds tested hit in one or more screens of this group. Unless noted, calls follow the shape of the dose curve; as a rule, active = well fitted curve in the direction sought with a large enough effect; inconclusive = small, poorly fitted or top-dose-only effect, or another doubt; inactive = no such curve, though single readings can be large; an effect the other way counts as inactive or inconclusive. Unless noted, % is scaled to controls: 0 for no effect and ±100 for the full control effect; potency is read from the fitted curve at half-maximal effect.

`Cc1nn(-c2ccc(C(C)C)cc2)c(C)c1[C@@H]1C=C[C@@H](NCc2ccc(F)cc2)C1` gave SNCA viab count inconclusive, HEK293 tox 8.9µM*, FLuc inh 22µM*, NIH3T3 tox 7.1µM*, hNpr1 antagonist inconclusive and SNCA expr inhib inconclusive.
Cc1c(-c2ccc(F)cc2)[nH]c2ccc(CNC(=O)c3cnn(C)c3)cc12 was read as SNCA viab count -13%, HEK293 tox 40µM*, FLuc inh 25µM*, NIH3T3 tox inconclusive, hNpr1 antagonist inconclusive and SNCA expr inhib -17%.
`O=C(O)c1ccc(CN[C@@H]2CO[C@H](CNS(=O)(=O)c3ccccc3)[C@H]2O)cc1` gave SNCA viab count 1%[87.6 µM], HEK293 tox -1%[172 µM], FLuc inh inactive, NIH3T3 tox -10%[174 µM], hNpr1 antagonist -1%[70.6 µM] and SNCA expr inhib 0%[87.6 µM].
COc1cccc(NC(=O)c2c(-c3cnn(C)c3NCc3ccc(C#N)cc3)noc2C)c1 was read as SNCA viab count -5%, HEK293 tox -18%, FLuc inh inactive, NIH3T3 tox inconclusive, hNpr1 antagonist -2% and SNCA expr inhib inconclusive.
`O=C(NCCCc1ccccc1)c1n[nH]c2c1CN(C(=O)c1ccccc1Cl)CC2` gave SNCA viab count 1%, HEK293 tox inconclusive, FLuc inh inconclusive, NIH3T3 tox inconclusive, hNpr1 antagonist 0% and SNCA expr inhib 2%.
`Cc1ccc(CNc2ncnc3c2nc2n3CCCC2)cc1` gave SNCA viab count -5% and SNCA expr inhib 3%.
For COC(=O)[C@@H]1Cc2ncn(Cc3ccc(Cl)cc3)c2CN1Cc1cccs1 the results were SNCA viab count -13%[87.6 µM], HEK293 tox inconclusive, FLuc inh inactive, NIH3T3 tox 89µM*, hNpr1 antagonist inconclusive and SNCA expr inhib -22%[87.6 µM].
CC1(c2ccccc2)N(Cc2ccc(O)cc2)C(=O)OC12CCN(C(=O)c1cnccn1)CC2 (stereo not given) was read as SNCA viab count 9%, HEK293 tox -5%, FLuc inh inactive, NIH3T3 tox 32µM*, hNpr1 antagonist -8% and SNCA expr inhib -15%.
For COc1cccc(Nc2cnc3ccc(-c4cccc(CO)c4)nn23)c1 the results were SNCA viab count 4%[87.6 µM], HEK293 tox inconclusive, FLuc inh inactive, NIH3T3 tox inconclusive, hNpr1 antagonist -17%[70.6 µM] and SNCA expr inhib 27%[87.6 µM].
For CC(C)NC(=O)N1CCOC[C@H]1c1ncc(-c2ccc(OC(F)(F)F)cc2)[nH]1 the results were SNCA viab count 0%[87.6 µM], HEK293 tox inconclusive, FLuc inh inactive, NIH3T3 tox inconclusive, hNpr1 antagonist 1%[70.6 µM] and SNCA expr inhib 5%[87.6 µM].
Screening CCNC(=O)O[C@H]1COCCN(c2nc3ccccc3o2)C1 returned SNCA viab count 3%[87.6 µM], HEK293 tox inactive, FLuc inh inactive, NIH3T3 tox inactive, hNpr1 antagonist 4%[70.6 µM] and SNCA expr inhib 23%[87.6 µM].
Screening CCN1CCCCC12Cc1ccccc1CN(C(=O)CCCN(C)C)C2 (stereo not given) returned SNCA viab count -19%, HEK293 tox -7%, NIH3T3 tox -13% and SNCA expr inhib -17%.
O=C(NC1CCCC1)N1CC(Oc2cccc(-c3nc(-c4ccccc4)no3)c2)C1 was read as SNCA viab count -18%, HEK293 tox inconclusive, FLuc inh inactive, NIH3T3 tox inconclusive, hNpr1 antagonist 1% and SNCA expr inhib 6%.
Screening Cc1noc(C)c1[S+](=O)([O-])N1CCC2(CC1)CC(c1cccc(C(F)(F)F)c1)=NO2 returned HEK293 tox inconclusive and NIH3T3 tox 4.5µM*.
Screening Cc1ccsc1C(=O)N1CCC[C@H](n2c(=O)n(CC3CC3)c3cccnc32)C1 returned SNCA viab count -8%, HEK293 tox 25µM*, FLuc inh inactive, NIH3T3 tox inconclusive, hNpr1 antagonist -23% and SNCA expr inhib -19%.
Screening Cc1nc(CN2C[C@H](C(=O)Nc3ccccc3)C[C@@H]2c2ccc(F)cc2)cs1 returned SNCA viab count -13%[87.6 µM], HEK293 tox 71µM*, FLuc inh inactive, NIH3T3 tox inconclusive, hNpr1 antagonist 0%[70.6 µM] and SNCA expr inhib -14%[87.6 µM].
For O=C(N[C@@H]1CN(Cc2ccccc2)C[C@H]1CO)c1ccc(=O)[nH]c1 the results were SNCA viab count -10%, HEK293 tox -7%, FLuc inh inactive, NIH3T3 tox 1%, hNpr1 antagonist -3% and SNCA expr inhib -10%.
Cc1nn(CCC#N)c(C)c1[C@@H]1C=C[C@@H](NCc2ccc(C(C)C)cc2)C1 was read as SNCA viab count -13%[87.6 µM], HEK293 tox 71µM*, FLuc inh inactive, NIH3T3 tox inconclusive, hNpr1 antagonist -26%[70.6 µM] and SNCA expr inhib -21%[87.6 µM].
Screening Cc1ccc(-c2cc(C(=O)NCc3ccc(C(F)(F)F)cc3)c3cnn(C)c3n2)c(C)c1 returned SNCA viab count -23%, HEK293 tox 35µM*, NIH3T3 tox inconclusive and SNCA expr inhib inconclusive.
For Cc1ccc(NC(=O)c2cc3c(s2)CN(C2CC2)C3)cc1 the results were SNCA viab count 1%, HEK293 tox inconclusive, FLuc inh 8.9µM*, NIH3T3 tox inconclusive, hNpr1 antagonist -30% and SNCA expr inhib 111%.
For COc1ccc(-c2cnc3[nH]cc(CC(=O)NCCc4ccccn4)c3c2)cc1 the results were SNCA viab count 10%[87.6 µM], HEK293 tox -23%[172 µM], FLuc inh inactive, NIH3T3 tox inconclusive, hNpr1 antagonist 3%[70.6 µM] and SNCA expr inhib 2%[87.6 µM].
For Cc1ccccc1-c1cc(-c2ccc(=O)[nH]c2)c2cncn2c1 the results were SNCA viab count 10%[87.6 µM], HEK293 tox 71µM*, FLuc inh inactive, NIH3T3 tox 25µM*, hNpr1 antagonist -12%[70.6 µM] and SNCA expr inhib 6%[87.6 µM].
Screening Cc1cc(Cl)c2oc(C(=O)N(Cc3c(C)nn(C)c3C)C3CC3)c(C)c2c1 returned SNCA viab count inconclusive, HEK293 tox inconclusive, FLuc inh 28µM*, NIH3T3 tox inconclusive, hNpr1 antagonist 7.9µM* and SNCA expr inhib 79%.
Cc1cc(-c2ncc(CC(=O)Nc3ccc(-c4cnccn4)cn3)cc2C)ccn1 was read as SNCA viab count -16% and SNCA expr inhib 16%.
`O=C(Cc1ccc(Br)cc1)NCc1nnc2ccc(-c3ccc(F)cc3)nn12` gave SNCA viab count 15%, HEK293 tox inconclusive, FLuc inh inactive, NIH3T3 tox -8%, hNpr1 antagonist -3% and SNCA expr inhib inconclusive.

Compound activity (PubChem)
